Entries with a potency or affinity are not part of this list. Inconclusive results are not listed. Calls of active or inactive are those of the source.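 How the source made its calls, unless noted: active means fitted dose curve reaches 40% lysis signal rise at or below the highest valid concentration tested for that sample; inconclusive means flat fit between 30% and 70%, or poor curve fit; inactive means signal falls, stays flat within 30%, or no crossing.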
Columns and labels:
[1] = fungal growth arrest, C. neoformans – Alamar Blue, cherry-picks, dose response (AID 686998;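 active means falling signal with fitted half-maximal potency no higher than twice the top valid tested dose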)
[2] = C. neoformans lysis by adenylate kinase leakage – AK release luminescence, cherry-picks, dose response (AID 687000);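 further: luminescent detection of adenylate kinase leaking from lysed yeast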
[3] = viability loss in HepG2 hepatoma cells – cell-based, cherry-picks, set 2, cytotoxicity control, dose response (AID 687002;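 active means a dose-response fit showing signal loss, with half-maximal concentration no higher than twice the top tested dose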)
[4] = viability loss in HeLa cells – cell-based, ATP luminescence, cherry-pick samples, cytotoxicity control, dose response (AID 687004;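 active means a fitted half-maximal concentration no higher than twice the top valid tested dose, with signal falling as cells die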)

Measured: outcome

CCC(C)(NC=O)C(=O)Nc1c(C)cccc1C (stereo unspecified)
inactive: all assays above

CN1C(=O)N[C@@H]2c3ccccc3O[C@@]1(C)[C@@H]2COC(=O)c1ccccc1
inactive: all assays above

Cc1noc(C)c1NC(=O)Nc1cccc2c1O[C@@H](CN(C)S(=O)(=O)c1cn(C)cn1)[C@@H](C)CN([C@@H](C)CO)C2=O
inactive: all assays above

COc1cccc(S(=O)(=O)Nc2ccc3c(c2)[C@@H]2C[C@@H](CC(=O)NCc4cccc(F)c4)O[C@H](CO)[C@@H]2O3)c1
inactive: all assays above

O=C(CSc1ncnc2c1cnn2-c1ccccc1)NC1CCS(=O)(=O)C1 (stereo unspecified)
inactive: all assays above

CC(C)(C)NC(=O)CSc1ncnc2c1cnn2-c1ccccc1
inactive: all assays above

CC(C)NC(=O)N(C)C[C@H]1Oc2c(NC(=O)C3CCCCC3)cccc2C(=O)N([C@H](C)CO)C[C@H]1C
inactive: all assays above

C[C@@H]1CN([C@H](C)CO)C(=O)c2cc(NS(=O)(=O)c3ccc(Cl)cc3)ccc2O[C@H]1CN(C)S(=O)(=O)c1ccc(F)cc1
inactive: all assays above

O=C(NC(=S)Nc1ccc(CN2CCOCC2)cc1)c1ccccc1[N+](=O)[O-]
inactive: all assays above

C[C@@H]1CN([C@H](C)CO)C(=O)c2cc(N(C)C)ccc2O[C@@H]1CN(C)C(=O)Nc1ccc(C(F)(F)F)cc1
inactive: all assays above

CCCNC(=O)Nc1ccc2c(c1)C(=O)N(C)C[C@H](OC)[C@@H](C)CN(C(=O)CC)[C@@H](C)CO2
inactive: all assays above

CC(C)NC(=O)N(C)C[C@@H]1OCCCC[C@H](C)Oc2ccc(NC(=O)c3ccccc3)cc2C(=O)N([C@H](C)CO)C[C@H]1C
inactive: all assays above

Cc1noc(C)c1S(=O)(=O)Nc1ccc2c(c1)C(=O)N([C@@H](C)CO)C[C@H](C)[C@@H](CN(C)Cc1ccc3c(c1)OCO3)OCCCC[C@@H](C)O2
inactive: all assays above

Cc1cccc(C)c1NC(=O)C(CCc1ccccc1)N1CCN(CCN(C)C)CC1 (stereo unspecified)
inactive: all assays above

Cc1ccc(S(=O)(=O)Nc2ccc3c(c2)C(=O)N([C@@H](C)CO)C[C@H](C)[C@H](CN(C)C(=O)Nc2ccc(C(F)(F)F)cc2)O3)cc1
inactive: all assays above

CNC[C@@H]1OCCCC[C@H](C)Oc2ccc(NC(=O)NC(C)C)cc2C(=O)N([C@H](C)CO)C[C@H]1C
inactive: all assays above

Cc1cccc(C)c1NC(=O)C1NC(=O)CC1c1ccccc1 (stereo unspecified)
inactive: all assays above

C[C@@H]1CCCCO[C@H](CN(C)C(=O)c2ccccc2)[C@@H](C)CN([C@@H](C)CO)C(=O)c2cc(NC(=O)c3ccccc3)ccc2O1
inactive: all assays above

CC(=O)c1cccc(NC(=S)NC2CCCCC2)c1
inactive: all assays above

C[C@@H]1CN([C@@H](C)CO)C(=O)c2cc(NS(=O)(=O)c3cn(C)cn3)ccc2O[C@@H]1CN(C)C(=O)Nc1cccc2ccccc12
inactive: all assays above

C/C=C/c1ccc([C@H]2[C@@H](C#N)N(S(=O)(=O)c3cccc(F)c3)[C@H]2CO)cc1
inactive: all assays above

COc1ccc(NC(=O)Nc2ccc3c(c2)C(=O)N([C@H](C)CO)C[C@@H](C)[C@@H](CN(C)S(=O)(=O)c2ccc(Cl)cc2)OCCCC[C@H](C)O3)cc1
inactive: all assays above

Cc1cc(C(=O)Nc2ccc3c(c2)C(=O)N(C)[C@H]2CC[C@@H](CC(=O)N[C@@H](C)c4ccccc4)O[C@H]2CO3)no1
inactive: all assays above

C[C@@H](O)C#Cc1ccc([C@@H]2[C@H]3CN(CC4CC4)CCCCN3[C@H]2CO)cc1
inactive: all assays above

CNC(=O)C[C@H]1CC[C@H]2[C@@H](COc3ccc(NC(=O)Nc4ccccc4)cc3C(=O)N2C)O1
inactive: all assays above

CNC[C@@H]1Oc2c(NS(=O)(=O)c3cccs3)cccc2C(=O)N([C@@H](C)CO)C[C@H]1C
inactive: all assays above

Cc1cccc(C)c1NC(=O)CN1CCN(C(=O)CNC(=O)c2ccc(N3CCCC3=O)cc2)CC1
inactive: all assays above

COCCNC(=O)C[C@@H]1C[C@H]2c3cc(NC(=O)C4CCC4)ccc3O[C@H]2[C@@H](CO)O1
inactive: all assays above

CCCNC(=O)Nc1ccc2c(c1)C(=O)N(C)C[C@H](OC)[C@@H](C)CN(Cc1cccnc1)[C@H](C)CO2
inactive: all assays above

COc1cccc(S(=O)(=O)N(C)C[C@@H]2Oc3ncc(-c4cccc(F)c4)cc3C(=O)N([C@H](C)CO)C[C@@H]2C)c1
inactive: all assays above

Cc1cc(C(=O)Nc2ccc3c(c2)C(=O)N(C)[C@@H]2CC[C@@H](CC(=O)N[C@@H](C)c4ccccc4)O[C@@H]2CO3)no1
inactive: all assays above

O=S(=O)(NC[C@@H]1[C@@H](c2ccccc2)[C@H](CO)N1CC1CC1)c1ccccc1
inactive: all assays above

CN1C(=O)c2cc(NS(C)(=O)=O)ccc2OC[C@@H]2O[C@@H](CC(=O)O)CC[C@@H]21
inactive: all assays above

Cc1noc(C)c1S(=O)(=O)N(C)C[C@H]1OCCCC[C@@H](C)Oc2ccc(NC(=O)CCCCCC(=O)Nc3ccccc3N)cc2C(=O)N([C@@H](C)CO)C[C@@H]1C
inactive: all assays above

C[C@H]1CN([C@@H](C)CO)C(=O)Cc2cc(NC(=O)Nc3cccc4ccccc34)ccc2O[C@H]1CN(C)S(=O)(=O)c1cccs1
inactive: all assays above

C[C@H]1CN([C@@H](C)CO)S(=O)(=O)c2ccc(C#Cc3cccc(F)c3)cc2O[C@@H]1CN(C)C
inactive: all assays above

CC(C)NC(=O)NCC[C@@H]1CC[C@@H](NC(=O)CN(C)C)[C@@H](CO)O1
inactive: all assays above

C[C@@H]1CCCCO[C@@H](CN(C)CC2CCCCC2)[C@@H](C)CN([C@@H](C)CO)C(=O)c2cc(NS(=O)(=O)c3ccccc3)ccc2O1
inactive: all assays above

O=C(C[C@@H]1C=C[C@@H](NC(=O)c2cccc(F)c2)[C@H](CO)O1)NCCN1CCCC1
inactive: all assays above

O=C(Nc1ccc(F)cc1)N1C[C@H]2[C@@H](c3ccccc31)[C@@H](CO)N2Cc1cocn1
inactive: all assays above

O=C(NCC[C@H]1CC[C@@H](NS(=O)(=O)c2ccc(F)cc2)[C@H](CO)O1)c1ccc2c(c1)OCO2
inactive: all assays above

CNC(=O)CSc1ncnc2c1cnn2-c1ccccc1
inactive: all assays above

COc1ccccc1CNC(=O)C[C@@H]1CC[C@@H]2[C@H](COc3ccc(NC(C)=O)cc3C(=O)N2C)O1
inactive: all assays above

C[C@@H]1CN([C@H](C)CO)C(=O)Cc2cc(NC(=O)CCCCCC(=O)Nc3ccccc3N)ccc2O[C@H]1CN(C)Cc1ccc2c(c1)OCO2
inactive: all assays above

CC(C)(C)C(=O)N1CCCC1C(=O)Nc1ccccc1 (stereo unspecified)
inactive: all assays above

CC(=O)N1[C@@H]2c3ccc(-c4ccccc4)c(=O)n3C[C@H]1[C@H](CO)[C@H]2C(=O)Nc1ccccc1
inactive: all assays above

C[C@@H]1CN([C@@H](C)CO)C(=O)c2cc(-c3ccc(C#N)cc3)cnc2O[C@@H]1CN(C)C(=O)Nc1ccc(F)cc1
inactive: all assays above

C[C@@H]1CN([C@H](C)CO)C(=O)c2cc(NC(=O)CCC(F)(F)F)ccc2O[C@@H](C)CCCCO[C@@H]1CN(C)C(=O)c1ccncc1
inactive: all assays above

C[C@H](CO)N1C[C@H](C)[C@@H](CN(C)S(=O)(=O)c2ccccc2)Oc2c(NC(=O)Nc3cccc4ccccc34)cccc2C1=O
inactive: all assays above

COc1ccc(CNC(=O)COc2ccc(OC)cc2)cc1
inactive: all assays above

C[C@@H]1CN([C@@H](C)CO)C(=O)c2cc(-c3cncnc3)cnc2O[C@H]1CN(C)C(=O)Cc1ccccc1
inactive: all assays above

O=C(C[C@H]1CC[C@@H]2[C@H](COC[C@@H](O)CN2Cc2cccc(C(F)(F)F)c2)O1)NCc1ccc(Cl)cc1
inactive: all assays above

CCn1cc(C(=O)N(C)c2ccc(OC)cc2OC)c2cc(OC)c(OC)cc2c1=O
inactive: all assays above

COc1cccc(S(=O)(=O)Nc2ccc3c(c2)[C@H]2C[C@H](CC(=O)NCc4cccc(F)c4)O[C@@H](CO)[C@H]2O3)c1
inactive: all assays above

From PubChem BioAssay
